Test [1] relates to Vero E6 infected with SARS-CoV-2. In words: morphology score (similarity to uninfected cells); higher = more like uninfected cells. The settings on record: 24 h.
For test [2] the test system is unchanged. Description: SARS-CoV-2 infection rate relative to infected DMSO; higher = more infection, active = 60 or less. The settings on record: 24 h.

On to `N[C@@H](CSC(c1ccccc1)(c1ccccc1)c1ccccc1)C(=O)O` [S-trityl-L-cysteine] (0.833333 µM), for which the morphology score in test [1] was determined as 0.107. Moreover, the SARS-CoV-2 infection rate in test [2] was 110% (inactive).
The like results for `O=C(/C=C/c1ccc2ccc(C(F)(F)F)cc2n1)c1ccncc1` (10 µM) were, in that order, 0.389 and 63.5% (inactive).
In test [1], `CCOC(=O)C1=C(COCCN)NC(C)=C(C(=O)OC)C1c1ccccc1Cl` (centres undefined) [amlodipine] (10 µM) showed a morphology score of 0.697. Also, in test [2], the SARS-CoV-2 infection rate was 47% (active).
The like results for `CCCC(C)NC(=O)c1ccc(Cl)c(Cl)c1` (centres undefined) (10 µM) were, in that order, -0.46 and 119% (inactive).
Taken in the same sequence, the figures for `NC(=O)N1CCC(CC(=O)N2CCC([C@H]3c4ncc(Br)cc4CCc4cc(Cl)cc(Br)c43)CC2)CC1` [lonafarnib] (10 µM) were 0.736 and 43.5% (active).
`Cn1c(=O)c2c(ncn2CC2OCCO2)n(C)c1=O` [doxofylline] (10 µM) returned a morphology score in test [1] of -0.118. Also, the SARS-CoV-2 infection rate in test [2] was 106% (inactive).
Taken in the same sequence, the figures for `C[C@@H]1CCC[C@H](C)N1NC(=O)c1ccc(Cl)c(S(N)(=O)=O)c1` [clopamide] (10 µM) were -0.0797 and 103% (inactive).
For `CO[C@@]1(NC(=O)CSCC#N)C(=O)N2C(C(=O)O)=C(CSc3nnnn3C)CS[C@@H]21` [cefmetazole] (10 µM), the morphology score in test [1] was 0.148. Moreover, in test [2], the SARS-CoV-2 infection rate was 98.5% (inactive).
In test [1], `CNC(=O)c1c(C)oc2cc(Oc3ncnc4cc(OC)c(OC)cc34)ccc12` [fruquintinib] (10 µM) displayed a morphology score of 0.0139. In addition, in test [2], the SARS-CoV-2 infection rate was 110% (inactive).
The like results for `CO[C@@]1(NC(=O)C2SC(=C(C(N)=O)C(=O)O)S2)C(=O)N2C(C(=O)O)=C(CSc3nnnn3C)CS[C@@H]21` (some centres undefined) [cefotetan] (10 µM) were, in that order, 0.104 and 98% (inactive).
The like results for `Oc1ncnc2[nH]ncc12` [allopurinol] (10 µM) were, in that order, -0.0914 and 108% (inactive).
Taken in the same sequence, the figures for `OC(CCCN1CCCCC1)(c1ccccc1)c1ccccc1` [diphenidol] (10 µM) were -0.109 and 104% (inactive).
In test [1], `CC(C)Cc1ccc(C(C)C(=O)O)cc1` (centres undefined) [ibuprofen] (10 µM) had a morphology score of 0.0447. Further, in test [2], the SARS-CoV-2 infection rate was 108% (inactive).
`CO[C@@H]1[C@H](O)[C@@H](CO)O[C@H]1n1cnc2c(NC3CCCCC3)ncnc21` (10 µM) showed a morphology score in test [1] of -0.0183. Also, the SARS-CoV-2 infection rate in test [2] is 108% (inactive).
On to `Cc1ccc(S(=O)(=O)Nc2ccc3c(c2)c(C(=O)C(F)(F)F)cn3CC(=O)N[C@@H](CC(C)C)C(=O)O)cc1` (10 µM), for which, in test [1], the morphology score came out at 0.0604. In addition, the SARS-CoV-2 infection rate in test [2] was 104% (inactive).
The like results for `CN(c1ccccc1CNc1nc(Nc2ccc3c(c2)CC(=O)N3)ncc1C(F)(F)F)S(C)(=O)=O` (10 µM) were, in that order, 0.0447 and 114% (inactive).
In test [1], `Cc1[nH]nc(C(F)(F)F)c1Cc1sc2c(c1C(=O)N1C[C@](C)(O)CO1)c(=O)n(C)c(=O)n2C(C)C` (10 µM) registered a morphology score of 0.0405. For the same compound, the SARS-CoV-2 infection rate in test [2] was 101% (inactive).
The like results for `CCOC(=O)[C@]12CC1/C(=N\O)c1ccccc1O2` (some centres undefined) (10 µM) were, in that order, 0.224 and 90.5% (inactive).
The like results for `COc1cc2c3cc1Oc1cc(ccc1O)C[C@@H]1c4c(cc(OC)c(O)c4Oc4ccc(cc4)C[C@@H]3N(C)CC2)CC[N+]1(C)C` [tubocurarine] (10 µM) were, in that order, -0.0274 and 110% (inactive).
Take `CCCC(=O)Nc1ncnc2c1ncn2[C@@H]1O[C@@H]2COP(=O)(O)O[C@H]2[C@H]1OC(=O)CCC` [bucladesine] (10 µM): the morphology score in test [1] is 0.0459. Moreover, in test [2], the SARS-CoV-2 infection rate is 104% (inactive).
Take `O=C(Nc1cccc(Cl)c1)Nc1ncc(CCNc2ncnc3ccsc23)s1` (10 µM): the morphology score in test [1] came to 0.393. Moreover, the SARS-CoV-2 infection rate in test [2] is 80% (inactive).
Taken in the same sequence, the figures for `CNC[C@H](O)[C@@H](O)[C@H](O)[C@H](O)CO` [meglumine] (10 µM) were -0.00131 and 104% (inactive).
For the compound `CCOC(=O)[C@@H](N)Cc1ccc(-c2cc(O[C@H](c3ccc(Cl)cc3-n3ccc(C)n3)C(F)(F)F)nc(N)n2)cc1` [telotristat-ethyl] (10 µM), the morphology score in test [1] was determined as 0.343. Moreover, the SARS-CoV-2 infection rate in test [2] was 95.5% (inactive).
Compound `Cc1ccc(NC(=O)c2ccc(CN3CCN(C)CC3)cc2)cc1Nc1nc(-c2cccnc2)cs1` [masitinib] (10 µM) yielded a morphology score in test [1] of 0.757. Moreover, in test [2], the SARS-CoV-2 infection rate is 43% (active).
The like results for `CC1=C(C(=O)OC2CCCCC2)C(c2ccc([N+](=O)[O-])cc2)C2=C(CC(C)(C)CC2=O)N1` (centres undefined) (0.833333 µM) were, in that order, -0.0965 and 104% (inactive).
For `CC(C)N(CCNC(=O)CN1CCCC1=O)C(C)C` [pramiracetam] (10 µM), in test [1], the morphology score was -0.0542. The SARS-CoV-2 infection rate in test [2] is 115% (inactive).
`C[C@]12CC[C@H](O)C[C@H]1CC[C@@H]1[C@@H]2CC[C@]2(C)[C@@H](C3=CC(=O)OC3)CC[C@]12O` [digitoxigenin] (0.833333 µM): the morphology score in test [1] was -0.0679. Also, the SARS-CoV-2 infection rate in test [2] is 108% (inactive).
The like results for `CN[C@@H](C)CCC=C(C)C` [isometheptene-mucate] (10 µM) were, in that order, -0.0576 and 109% (inactive).
The compound `CC(=O)Nc1ccc(C(=O)O)cc1` [acedoben] (10 µM) displayed a morphology score in test [1] of 0.0304. Also, in test [2], the SARS-CoV-2 infection rate was 102% (inactive).
Consider `C[C@@H]1C[C@H]2[C@@H]3C[C@H](F)C4=CC(=O)C=C[C@]4(C)[C@@]3(Cl)[C@@H](O)C[C@]2(C)[C@H]1C(=O)COC(=O)C(C)(C)C` [clocortolone-pivalate] (10 µM), for which, in test [1], the morphology score was 0.067. For the same compound, the SARS-CoV-2 infection rate in test [2] was 98% (inactive).
As for `NCC(=O)Nc1ccc(-n2nc(C(F)(F)F)cc2-c2ccc3c(ccc4ccccc43)c2)cc1` (0.833333 µM), the morphology score in test [1] is -0.089. Moreover, the SARS-CoV-2 infection rate in test [2] was 99.5% (inactive).
The like results for `CN(C)CCc1c[nH]c2ccc(Cn3cncn3)cc12` [rizatriptan] (10 µM) were, in that order, -0.00598 and 114% (inactive).
Taken in the same sequence, the figures for `NC(N)=Nc1nc(CSCC/C(N)=N/S(N)(=O)=O)cs1` [Famotidine] (10 µM) were -0.0119 and 106% (inactive).
In turn, `C[C@H](Cc1cc2c(c(C(N)=O)c1)N(CCCO)CC2)NCCOc1ccccc1OCC(F)(F)F` [silodosin] (10 µM) displayed a morphology score in test [1] of -0.144. The SARS-CoV-2 infection rate in test [2] is 106% (inactive).
For the compound `CCCCCCCCCCCCC[N+](C)(C)Cc1ccccc1` [benzalkonium] (10 µM), the morphology score in test [1] came out at 0.0369. Moreover, in test [2], the SARS-CoV-2 infection rate is 105% (inactive).
Taken in the same sequence, the figures for `OC[C@H]1O[C@@H](OCCc2ccc(O)cc2)[C@H](O)[C@@H](O)[C@@H]1O` [salidroside] (10 µM) were 0.0363 and 116% (inactive).
In test [1], `CC[C@H](C)[C@H](N)C1=N[C@H](C(=O)N[C@@H](CC(C)C)C(=O)N[C@H](CCC(=O)[O-])C(=O)N[C@H](C(=O)N[C@H]2CCCCNC(=O)[C@H](CC(N)=O)NC(=O)[C@@H](CC(=O)[O-])NC(=O)[C@H](Cc3cnc[nH]3)NC(=O)[C@@H](Cc3ccccc3)NC(=O)[C@H]([C@@H](C)CC)NC(=O)[C@@H](CCCN)NC2=O)[C@@H](C)CC)CS1.[Zn+2]` [bacitracin-zinc] (10 µM) came in with a morphology score of -0.0221. In test [2], the SARS-CoV-2 infection rate is 108% (inactive).
In the case of `COc1ccc2[nH]c([S+]([O-])Cc3ncc(C)c(OC)c3C)nc2c1` (centres undefined) [omeprazole-magnesium] (10 µM), in test [1], the morphology score is -0.138. The SARS-CoV-2 infection rate in test [2] was 116% (inactive).
Taken in the same sequence, the figures for `CC1Sc2c(C(=O)O)c(=O)c3cc(F)c(N4CCNCC4)cc3n21` (centres undefined) [ulifloxacin] (10 µM) were -0.0402 and 106% (inactive).
The like results for `COC(=O)N[C@H](C(=O)N1CCC[C@H]1c1nc(-c2ccc3c(c2)O[C@@H](c2ccccc2)n2c-3cc3cc(-c4c[nH]c([C@@H]5CCCN5C(=O)[C@@H](NC(=O)OC)C(C)C)n4)ccc32)c[nH]1)C(C)C` [elbasvir] (10 µM) were, in that order, -0.17 and 120% (inactive).
In test [1], `O=C1c2cccc3c2[C@H](CCC3)CN1[C@@H]1CN2CCC1CC2` [palonosetron] (10 µM) registered a morphology score of 0.324. Also, the SARS-CoV-2 infection rate in test [2] was 91.5% (inactive).
Taken in the same sequence, the figures for `CCn1cc(-c2cccc(C(F)(F)F)c2)c2sc(C(=N)NC3CCS(=O)(=O)CC3)cc2c1=O` (10 µM) were -0.122 and 110% (inactive).
The like results for `CC(C)NCC(O)COc1ccc(COCCOC(C)C)cc1` (centres undefined) [bisoprolol] (10 µM) were, in that order, -0.0255 and 106% (inactive).
Taken in the same sequence, the figures for `Cc1cccc(C)c1NC(=O)C1CCCCN1C` (centres undefined) [mepivacaine] (10 µM) were 0.171 and 97.5% (inactive).
In turn, `O=C(NCc1ccncc1)C12CC3CC(C1)CC(c1ccc(Cl)cc1)(C3)C2` (10 µM) yielded a morphology score in test [1] of 0.00848. Further, the SARS-CoV-2 infection rate in test [2] was 97% (inactive).
Turning to `Cc1c(O)c(=O)n(-c2ccccc2)n1C` [4-hydroxy-phenazone] (10 µM), the morphology score in test [1] is -0.0731. Moreover, the SARS-CoV-2 infection rate in test [2] was 116% (inactive).
`CC(C)C(N)=O` [isobutyramide] (10 µM) registered a morphology score in test [1] of 0.073. Besides, the SARS-CoV-2 infection rate in test [2] is 111% (inactive).
Taken in the same sequence, the figures for `Cc1c(Cl)cccc1S(=O)(=O)Nc1nc(CC(=O)N2CCN(C)CC2)cs1` (10 µM) were -0.053 and 110% (inactive).
Compound `CC(C)(C)c1cc(C=C(C#N)C#N)cc(Br)c1O` (10 µM) returned a morphology score in test [1] of 0.14. Also, the SARS-CoV-2 infection rate in test [2] is 108% (inactive).
In test [1], `CCCCCCCCCCCCCCCCNc1ccc(C(=O)O)cc1` [cetaben] (10 µM) came in with a morphology score of 0.21. In addition, the SARS-CoV-2 infection rate in test [2] is 91.5% (inactive).
The like results for `Cc1ccnc2c1NC(=O)c1cccnc1N2C1CC1` [nevirapine] (10 µM) were, in that order, 0.173 and 104% (inactive).
Consider `C#CC1(OCC(O)CN2CCN(c3cccc(C(F)(F)F)c3)CC2)CCCCC1` (centres undefined) [terciprazine] (10 µM), for which, in test [1], the morphology score worked out at 0.107. Further, the SARS-CoV-2 infection rate in test [2] is 104% (inactive).
Taken in the same sequence, the figures for `COc1ccccc1N1CCN(CCCNc2cc(=O)n(C)c(=O)n2C)CC1` [urapidil] (10 µM) were 0.088 and 101% (inactive).
As to `N#CC(Cc1ccc(O)cc1)c1ccc(O)cc1` (centres undefined) [diarylpropionitrile] (10 µM), the morphology score in test [1] was found to be 0.138. For the same compound, in test [2], the SARS-CoV-2 infection rate is 99% (inactive).
For `O=c1c(O[C@@H]2O[C@H](CO)[C@H](O)[C@H](O)[C@H]2O)c(-c2ccc(O)c(O)c2)oc2cc(O)cc(O)c12` [hyperin] (10 µM), in test [1], the morphology score was -0.0819. Moreover, the SARS-CoV-2 infection rate in test [2] is 112% (inactive).
In test [1], `FC(F)(F)C(F)(F)C(F)(F)N(C(F)(F)C(F)(F)C(F)(F)F)C(F)(F)C(F)(F)C(F)(F)F` [perfluamine] (10 µM) displayed a morphology score of 0.16. Also, in test [2], the SARS-CoV-2 infection rate is 92.5% (inactive).
In the case of `O=C(NC(Cc1cc(=O)[nH]c2ccccc12)C(=O)O)c1ccc(Cl)cc1` (centres undefined) [rebamipide] (10 µM), the morphology score in test [1] came out at 0.0758. The SARS-CoV-2 infection rate in test [2] is 104% (inactive).

(Values after the supplement of paper PMC13380429.)
